Screens from PubChem.
POLB inh = blocks human DNA polymerase beta activity. P06746. Pol beta primer extension/strand displacement, fluorescence kinetic. Potency, µM (top dose mostly 114 µM), for the others: at the top dose activity change, negative = inhibition, usual class: inhibitors. actives 1.3% (n = 340,000); also: % is scaled to controls: 0 for no effect and ±100 for the full control effect
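Pol beta (10 nM) and compounds were preincubated 15 min at room temperature, then 50 nM substrate (final) started primer extension/strand displacement. Reads were taken at 0 and 10 min; concentration-response data were fitted to a four-parameter Hill equation.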
POLK inh = blocks human DNA polymerase kappa activity | Q9UBT6 | purified Pol kappa, fluorescent DNA synthesis assay, 10 min | Potency, µM (series often up to 107 µM), inactives show top-dose activity, negative = inhibition, hits mostly inhibitors | actives 0.53% (n = 400,000) | AID 588579; also: % is scaled to controls: 0 for no effect and ±100 for the full control effect
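Here, compound and 10 nM enzyme are combined for 15 min at room temperature; adding 50 nM substrate (final) starts DNA synthesis, tracked by fluorescence at 0 and 10 min against buffer-only wells.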
POLH inh = blocks human DNA polymerase eta activity; Q9Y253; actives 1.2% (n = 390,000); AID 588591; Potency, µM (highest dose often 114 µM), for the others: top-dose activity change, negative = inhibition, actives largely listed as inhibitors; recombinant Pol eta, fluorescent DNA replication assay; also: % is scaled to controls: 0 for no effect and ±100 for the full control effect
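Pol eta at 10 nM preincubated with compounds 15 min at room temperature; reaction started with fluorescent substrate (50 nM final) and read kinetically at 0 and 10 min.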
Tb PGK inh = T. brucei PGK inhibition; P07378; Potency, µM (highest dose often 57.5 µM), for inactives: at the top dose activity change, negative = inhibition, hits mostly inhibitors; PGK/GAPDH coupled, Kinase-Glo luminescence, 60 min; actives 0.043% (n = 380,000); AID 602233; also: % is scaled to controls: 0 for no effect and ±100 for the full control effect; nearly all actives have a fitted effect of over 60% in size
Target sequence (P07378 whole entry, looked up): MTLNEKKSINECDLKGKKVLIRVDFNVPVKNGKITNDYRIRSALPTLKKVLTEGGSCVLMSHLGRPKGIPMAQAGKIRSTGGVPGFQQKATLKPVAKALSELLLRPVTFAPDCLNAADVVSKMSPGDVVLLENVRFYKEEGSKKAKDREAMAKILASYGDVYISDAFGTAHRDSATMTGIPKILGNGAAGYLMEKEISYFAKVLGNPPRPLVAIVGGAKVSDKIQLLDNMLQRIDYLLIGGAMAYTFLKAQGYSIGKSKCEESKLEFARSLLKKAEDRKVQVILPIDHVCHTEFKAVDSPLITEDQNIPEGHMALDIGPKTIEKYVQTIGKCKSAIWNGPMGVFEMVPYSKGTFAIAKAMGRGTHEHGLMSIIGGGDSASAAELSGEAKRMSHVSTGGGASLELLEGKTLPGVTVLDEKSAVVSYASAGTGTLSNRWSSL
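Luminescent ATP detection (Kinase-Glo Plus) follows a 60-minute room-temperature incubation, with wells lacking PGK as controls. Buffer: 100 mM TEA (pH 7.6), 5 mM MgCl2, 0.01% Tween-20. Coupling enzyme GAPDH (100 nM final) supplies unstable 1,3-BPG in-well.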
FEN1 inh = blocks human flap endonuclease 1; Potency, µM (highest dose often 114 µM), for inactives: at the top dose activity change, negative = inhibition, hits mostly inhibitors; P39748; actives 0.35% (n = 390,000); Recombinant FEN1 flap cleavage, fluorescence, 15 min; also: % is scaled to controls: 0 for no effect and ±100 for the full control effect; nearly all actives have a fitted effect of over 65% in size
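Potency values derive from four-parameter Hill fits of normalized qHTS data. The reaction used 10 nM FEN1 preincubated 15 min at room temperature with compound, then 50 nM DNA substrate, read at 0 and 15 min.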
Pol iota inh = inhibitors of human DNA polymerase iota; Q9UNA4; Pol iota fluorescent replication assay, 10 min; Potency, µM (titrated, usually from 115 µM), without a hit: top-dose activity, negative = inhibition, usual class: inhibitors; actives 1% (n = 390,000)
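Pol iota at 10 nM preincubated 15 min with compounds at room temperature; reaction started with fluorescent substrate, 50 nM final. Fluorescence read kinetically at 0 and 10 min; buffer-only wells as negative control.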
Active calls of the source: *; i = inactive; ? = inconclusive; . = not tested or not shown; ! = a repeat was not active; [ ] = another dose, or the depositor's remark. Hits are enriched below; roughly 2.4% of the tested compounds scored in any of these assays. Calls follow the shape of the dose curve; as a rule, active = well fitted curve in the direction sought with a large enough effect; inconclusive = small, poorly fitted or top-dose-only effect, or another doubt; inactive = no such curve, though single readings can be large; an effect the other way counts as inactive or inconclusive. Potency is read from the fitted curve at half-maximal effect.

SMILES | POLB inh | POLK inh | POLH inh | Tb PGK inh | FEN1 inh | Pol iota inh
O=C(N/N=C/c1cccnc1)c1ccc(NC(=O)c2ccc(Cl)cc2)cc1 | 2.3% | 0.0% | -22.0% | -6.4% | 2.5% | 121.2%
CCC(C(=O)O)n1c2ccccc2c2cn[nH]c(=O)c21 (configuration not stated) | 22.4µM* | -30.5% | ? | -2.1% | -12.5% | -9.1%
Oc1ccc(Cl)cc1C1C=C(c2ccc3c(c2)OCO3)NC(c2ccc(Br)cc2)N1 (configuration not stated) | . | -25.3% | . | . | -5.5% | -29.1%
CCn1c(SCC(=O)Nc2sccc2C(N)=O)nnc1C1CC1 | . | ? | -9.2% | 2.8% | 14.4% | 56.2µM*
S=c1[nH]nc(-c2cc(-c3ccccc3)n[nH]2)n1/N=C/C=C/c1ccccc1 | ? | 4.1% | 43.1% | -4.7% | 0.1% | 10.0%
OC(C1=C/C(=C\c2ccncc2)c2ccccc21)c1ccncc1 (configuration not stated) | . | -22.3% | . | . | 1.8% | 18.1%
CC1=NN(c2nc(-c3ccc(C)cc3)cs2)C(=O)C1N=Nc1cccc(O)c1 (configuration not stated) | 12.6µM* | ? | ? | -4.5% | -3.8% | ?
Cc1cc(C(=O)Nc2cccc3ccccc23)co1 | 3.2% | 1.2% | -6.6% | i | 27.2% | 16.3%
COc1cc2c(NC3CCN(C)CC3)nc(N3CCCN(C)CC3)nc2cc1OCCN(C)C | . | -7.2% | . | . | 25.1µM* | ?
CCOC(=O)C1=C(CSc2nc3c(cc2C#N)CN(C)CC3)OC(N)=C(C#N)C1c1ccncc1 (configuration not stated) | ? | ? | ? | i | -13.0% | 31.6µM*
COc1cccc(NC(=O)/C=C/c2ccco2)c1 | -8.5% | -12.2% | -14.7% | -12.4% | -1.0% | 19.9%
CN(C)c1ccc(NC(=O)Cn2c(SCc3ccc(F)cc3)nc3cccnc32)cc1 | 17.8µM* | -7.4%[60.1 µM] | -13.8% | 10.2% | -9.1% | -4.7%
O=C(O)c1ccccc1-c1ccccc1C(=O)Nc1ccc2oc(=O)c3ccccc3c2c1 | . | . | -9.4% | -9.2% | . | .
O=C1CSC(=S)N1/N=C/c1ccc(O)c(O)c1O | 0.316µM* | 0.708µM* | 0.708µM* | ? | 2.82µM* | -102.7%
Cc1noc(C)c1C(=O)N1CCC2(CCCN(C(=O)Nc3cccc(F)c3)C2)CC1 | . | -13.6%[60.1 µM] | . | . | . | .
CC(C)(C)C(=O)OCOP(=O)(OCOC(=O)C(C)(C)C)C(C)(Oc1ccc(O)cc1)P(=O)(OCOC(=O)C(C)(C)C)OCOC(=O)C(C)(C)C | . | 35.5µM* | . | . | . | .
CN(C)c1ccc(/C=C/c2ccnc3ccccc23)c(N)c1 | . | 5.0% | . | . | 7.5% | -6.0%
N#Cc1ccc2c(c1)C[C@]1(c3ccsc3)Oc3c(c(=O)oc4ccccc34)C2O1 | 2.82µM* | . | . | . | . | .
COc1cc2c(NC3CCN(C)CC3)nc(N3CCCN(C)CC3)nc2cc1OCC1CCNCC1 | . | 0.0% | . | . | 10µM* | ?
COc1cc(NC(=O)CSc2ccc(-c3sc(C)nc3C)nn2)cc(OC)c1 | ? | -14.7% | -3.9% | -1.4% | -5.2% | -11.8%
Cc1ccc(C)c(NC(=O)CN2CCSc3ccc(S(=O)(=O)N4CCCC4)cc32)c1 | 0.5% | -9.9%[60.1 µM] | -7.8% | -5.2% | -3.5% | -2.0%
c1ccc2c(c1)sc[n+]2CCC1CCCCC1 | . | 13.4% | . | . | 3.1% | 16.8%
CC(=O)c1ccc(N2CCN(C(=O)c3cc4c(s3)-c3ccccc3OC4)CC2)cc1 | 3.6% | -0.4% | -11.8% | -2.8% | 4.7% | 12.9%
CCCC[C@]12Cc3cc(C#N)ccc3C(O1)c1c(c3cc(F)ccc3oc1=O)O2 | 1.0%[22.9 µM] | . | . | . | . | .
O=C(Nc1ccc2oc(-c3cccnc3)nc2c1)c1ccc2c(c1)OCCO2 | 14.1µM* | ? | ? | -2.5% | ? | ?
SMILES | POLB inh | POLK inh | POLH inh | Tb PGK inh | FEN1 inh | Pol iota inh
Cc1ccc2c(c1)c(=O)c1ccccc1n2CCCC(=O)Nc1cc(Cl)ccc1C | ? | 2.4% | 79.4µM* | -2.8% | 30.0% | -16.4%
CCC(C(=O)O)n1c(C(F)(F)F)nc2ccccc21 (configuration not stated) | 3.8% | 1.0% | -7.4% | 4.0% | 0.8% | 11.3%
CCOc1ccc2nc3cc(N=Nc4ccc(N)nc4N)ccc3c(N)c2c1 | . | ? | 44.7µM* | -22.1% | 7.08µM* | ?
COc1cc2c(NC3CCN(C)CC3)nc(N3CCCN(C)CC3)nc2cc1OCCCCCN(C)C | . | -14.4% | . | . | 22.4µM* | ?
CCC(C)Nc1ccc(NC(C)CC)cc1 (configuration not stated) | . | 2.51µM*! | -12.4% | i | -15.2% | 4.4%
N#Cc1c(NC(=O)CSc2ncccn2)oc(-c2ccccc2)c1-c1ccccc1 | . | ? | 10µM* | i | -1.4% | ?
Cc1cc2c(c(=O)o1)C1O[C@](c3ccsc3)(Cc3cc(C#N)ccc31)O2 | 10µM* | . | . | . | . | .
O=C1c2ccccc2C(=O)N1c1cccc(-c2csc(Nc3ccc4c(c3)OCO4)n2)c1 | 28.2µM* | . | . | . | . | .
Cc1cc(N/N=C/c2ccc([N+](=O)[O-])o2)nc2ccccc12 | -26.4% | -27.9% | -8.9% | -4.1% | -10.6% | -3.4%
CCOC(=O)/C=C(\C)Sc1cc(=O)oc2ccccc12 | 33.4% | -10.2% | 1.4% | i | -19.3% | 19.4%
O=C1C(N2CCOCC2)=C(n2nnc3ccccc32)C(=O)c2ccccc21 | -3.6% | -6.7% | 44.7µM* | -5.9% | -11.7% | ?
COc1ccc(/C=C2\SC(=O)N(CCC(=O)Nc3ccc(S(=O)(=O)Nc4nccs4)cc3)C2=O)cc1 | 50.1µM* | -4.7% | -15.1% | -0.4% | 5.3% | 67.6%
COc1ccc(-c2ccc3c(=O)cc(-c4ccsc4)oc3c2)cn1 | . | -16.5% | ? | -10.1% | 50.1µM* | 22.4µM*
CC(C)(C)n1ncc2c(=O)n(Cc3ccc(F)c(C(F)(F)F)c3)cnc21 | . | -6.7% | . | . | -9.1% | 6.7%
O=C1/C(=C/c2ccc(O)c(O)c2)Oc2ccccc21 | . | 13.4µM* | . | . | . | .
CCN(CC)C(=O)CC(c1ccccc1)c1ccco1 (configuration not stated) | 9.1% | -2.1% | 6.6% | 17.8% | -15.7% | -8.3%
COc1ccc(-c2nn3c(-c4cc(-c5ccccc5)n[nH]4)nnc3s2)cc1 | . | 2.0% | . | . | ? | -9.9%
COc1cc(OC)c(OC)cc1/C=C/c1nc2ccccc2o1 | . | -6.8% | . | . | -4.8% | 27.0%
COc1ccccc1C(O)c1nccn1Cc1ccccc1 (configuration not stated) | . | -11.9% | . | . | 10.6% | 7.6%
Cc1cc(SCc2ccc([N+](=O)[O-])cc2)nc(=O)[nH]1 | ? | -13.9% | 25.1µM* | 4.8% | -2.9% | -1.2%
